# Measurements from PubChem BioAssay (NCATS).
# Several values for one entry are separate records, joined by “and”; a condition that tells them apart may be missing. Equal entries are not always repeated. Results filed as inconclusive are left out. Where a call stands in place of a potency, no number is given. The source holds several records for some structures; these can differ, active in one and inactive in another. Activity calls are given as the source filed them. Unless noted, calls come from the whole dose curve; as a rule, active = well fitted curve in the direction sought with a large enough effect; inconclusive = small, poorly fitted or top-dose-only effect, or another doubt; inactive = no such curve, though single readings can be large; an effect the other way counts as inactive or inconclusive.
# Assays:
# [1] = qHTS assay for small molecule disruptors of the mitochondrial membrane potential - 1 hr assay (AID 651754; calls by dose curve; note: nearly all actives have a fitted effect of over 35% in size; note: potency is the fitted concentration of half-maximal effect)
# Summary of the method: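 Mitochondrial potential in living HepG2 cells after 1 hr compound treatment at 37C was read with Mito-MPS dye added for a further 30 min. Red aggregate and green monomer fluorescence were measured; loss of potential leaves dye as cytoplasmic monomers.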
# [2] = qHTS assay for small molecule disruptors of the mitochondrial membrane potential - 5 hr assay (AID 651755; calls by dose curve; note: nearly all actives have a fitted effect of over 40% in size; note: potency is the fitted concentration of half-maximal effect)
# Summary of the method: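 Seed HepG2 overnight, add compound, incubate 5 hr at 37C and 5% CO2, stain 30 min with Mito-MPS, then measure monomer (490/535 nm) and aggregate (540/590 nm) fluorescence.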
# [3] = target: Nuclear receptor ROR-gamma (Homo sapiens) (UniProt P51449); experiment: qHTS assay for small molecule antagonists of the retinoid-related orphan receptor gamma (ROR-gamma) signaling pathway (AID 651802); note: nearly all actives have a fitted effect of over 60% in size; note: potency is the fitted concentration of half-maximal effect
# Sequence of Nuclear receptor ROR-gamma (Homo sapiens) (P51449 whole entry, looked up): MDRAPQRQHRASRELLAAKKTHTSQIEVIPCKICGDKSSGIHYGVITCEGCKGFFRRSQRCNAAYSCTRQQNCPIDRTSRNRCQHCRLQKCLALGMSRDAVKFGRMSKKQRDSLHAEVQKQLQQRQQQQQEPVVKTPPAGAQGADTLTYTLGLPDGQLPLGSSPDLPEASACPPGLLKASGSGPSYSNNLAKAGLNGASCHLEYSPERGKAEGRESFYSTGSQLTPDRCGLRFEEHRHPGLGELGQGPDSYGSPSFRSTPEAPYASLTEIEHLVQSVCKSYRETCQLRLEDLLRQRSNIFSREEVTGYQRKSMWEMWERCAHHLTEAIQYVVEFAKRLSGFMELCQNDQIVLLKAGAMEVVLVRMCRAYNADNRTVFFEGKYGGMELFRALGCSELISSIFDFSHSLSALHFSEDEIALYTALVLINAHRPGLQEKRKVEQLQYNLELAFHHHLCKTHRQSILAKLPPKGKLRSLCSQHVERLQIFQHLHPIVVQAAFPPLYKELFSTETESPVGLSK
# Summary of the method: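 Luminescence (One-Glo, 30 min RT) measured 16 h after compound addition and doxycycline induction at 37C. Reporter: RORE-luciferase under TET-inducible ROR-gamma in CHO cells.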
# [4] = qHTS assay for small molecule activators of the nuclear factor-kappa B (NF-kB) signaling pathway (AID 651749; active = well fitted activation curve with a large enough effect in the signal ratio; the % refers to the signal ratio; note: series mostly up to about 77 µM); settings: NF-kB-bla ME-180 cells, beta-lactamase FRET ratio, 16 h; stronger effect = higher value
# Summary of the method: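 Human ME-180 cervical cells with an NF-kB-bla construct; compounds added via 23 nL pin transfer, DMSO as vehicle; incubation 16 hr. Reporter activity measured by FRET disruption.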
# [5] = qHTS assay for environmental chemicals that activate the Aryl hydrocarbon Receptor (AhR) signaling pathway (AID 651777); settings: 1A2-DRE human hepatoma cells, luciferase, 24 h; activation: stronger effect = higher value; note: nearly all actives have a fitted effect of over 15% in size
# Summary of the method: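 1A2-DRE human hepatoma reporter line; 1,200 cells/well; cmpd or DMSO 24 h, 37 C/5% CO2; One-Glo 30 min RT; luciferase lum.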
# [6] = target: Peroxisome proliferator-activated receptor alpha (Homo sapiens) (UniProt Q07869); experiment: qHTS assay for small molecule agonists of the peroxisome proliferator-activated receptor alpha (PPARalpha) signaling pathway (AID 651778); settings: PathHunter PPARalpha complementation, chemiluminescence, 6 h; max response: stronger effect = higher value
# Sequence of Peroxisome proliferator-activated receptor alpha (Homo sapiens) (Q07869 whole entry, looked up): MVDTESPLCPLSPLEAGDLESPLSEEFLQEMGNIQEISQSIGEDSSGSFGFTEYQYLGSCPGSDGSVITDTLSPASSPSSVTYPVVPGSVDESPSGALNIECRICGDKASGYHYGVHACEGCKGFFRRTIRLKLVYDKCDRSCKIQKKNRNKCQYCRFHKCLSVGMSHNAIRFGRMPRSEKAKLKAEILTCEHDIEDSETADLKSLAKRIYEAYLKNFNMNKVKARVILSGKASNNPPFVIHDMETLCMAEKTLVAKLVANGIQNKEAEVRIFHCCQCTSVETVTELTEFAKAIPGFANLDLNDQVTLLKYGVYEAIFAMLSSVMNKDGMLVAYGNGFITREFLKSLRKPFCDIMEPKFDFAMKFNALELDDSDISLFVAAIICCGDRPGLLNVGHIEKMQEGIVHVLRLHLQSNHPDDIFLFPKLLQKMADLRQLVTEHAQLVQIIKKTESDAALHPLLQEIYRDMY
# Summary of the method: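 Cells plated at 2,000/well and held overnight at 37 C, 5% CO2, then compound added by pin tool for 6 hr; after PathHunter detection reagent and 60 min at room temperature, chemiluminescence from enzyme complementation was read.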
# [7] = target: Tyrosine-protein kinase Yes (Homo sapiens) (UniProt P07947); experiment: qHTS for small molecule inhibitors of Yes1 kinase: Primary Screen (AID 686947); note: nearly all actives have a fitted effect of over 60% in size
# Sequence of Tyrosine-protein kinase Yes (Homo sapiens) (P07947 whole entry, looked up): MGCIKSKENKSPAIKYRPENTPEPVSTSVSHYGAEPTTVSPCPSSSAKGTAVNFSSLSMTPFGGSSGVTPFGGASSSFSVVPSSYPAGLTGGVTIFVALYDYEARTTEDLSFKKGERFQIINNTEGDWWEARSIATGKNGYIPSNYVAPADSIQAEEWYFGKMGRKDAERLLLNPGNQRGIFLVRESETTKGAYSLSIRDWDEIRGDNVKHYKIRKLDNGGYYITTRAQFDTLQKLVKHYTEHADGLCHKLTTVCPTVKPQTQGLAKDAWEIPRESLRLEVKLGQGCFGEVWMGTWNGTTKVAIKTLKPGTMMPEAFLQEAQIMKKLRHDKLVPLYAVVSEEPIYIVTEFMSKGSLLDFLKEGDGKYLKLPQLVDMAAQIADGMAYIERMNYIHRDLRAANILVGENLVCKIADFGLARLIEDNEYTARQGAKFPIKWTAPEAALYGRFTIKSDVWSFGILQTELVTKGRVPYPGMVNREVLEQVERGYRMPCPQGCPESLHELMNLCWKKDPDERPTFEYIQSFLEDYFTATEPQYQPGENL
# Summary of the method: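 ADP-Glo luminescence reports ADP formed by 4 nM Yes1 phosphorylating poly(E4Y) (0.3 mg/mL) with 0.1 mM ATP for 60 min at room temperature, following 20 min compound preincubation; normalised between DMSO wells with and without enzyme.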
# [8] = qHTS for small molecule inhibitors of Yes1 kinase: Counter Assay (AID 686950);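 note: no kinase present so only ADP-Glo detection of a fixed ADP amount is tested; luminescence from ADP-Glo reporting ADP in a fixed ATP and ADP mixture; series mostly up to about 77 µM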
# Summary of the method: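 Measuring interference with ADP-Glo, the assay ran 60 min at room temperature on an ATP/ADP mix lacking enzyme. Values were normalized to ATP-plus-ADP (maximum) and ATP-only (minimum) DMSO controls.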
# [9] = target: Arylsulfatase A (Homo sapiens) (UniProt P15289); experiment: qHTS screen for enhancers of Arylsulfatase A (ASA1): LOPAC Validation Assay (AID 720538)
# Sequence of Arylsulfatase A (Homo sapiens) (P15289 whole entry, looked up): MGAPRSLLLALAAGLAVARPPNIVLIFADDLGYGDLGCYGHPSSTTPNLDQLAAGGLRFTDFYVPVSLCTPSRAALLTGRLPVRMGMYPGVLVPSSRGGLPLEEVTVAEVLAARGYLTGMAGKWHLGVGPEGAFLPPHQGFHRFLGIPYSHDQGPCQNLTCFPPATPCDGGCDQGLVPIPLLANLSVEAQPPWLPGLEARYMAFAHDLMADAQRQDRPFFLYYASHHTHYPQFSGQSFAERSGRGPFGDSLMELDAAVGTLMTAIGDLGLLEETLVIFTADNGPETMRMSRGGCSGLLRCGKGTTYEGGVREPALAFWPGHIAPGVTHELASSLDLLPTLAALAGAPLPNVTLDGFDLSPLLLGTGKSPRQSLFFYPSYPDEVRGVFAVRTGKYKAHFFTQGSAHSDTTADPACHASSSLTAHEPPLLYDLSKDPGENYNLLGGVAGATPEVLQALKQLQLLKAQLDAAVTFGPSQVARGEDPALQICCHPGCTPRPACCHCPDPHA
# Summary of the method: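 First, ASA-I179S fibroblasts from an MLD patient adhered for 6 hrs. Next, compounds were added for 48h. Then pNCS substrate (0.5mM final) with lysis buffer reacted 14h at room temperature before NaOH stop and fluorescence measurement.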
# [10] = qHTS for compounds that reverse cellular toxicity of Amyloid beta (A-beta) peptide in yeast: LOPAC Validation Assay (AID 720559)
# Summary of the method: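 Activity is expressed relative to DMSO and an equimolar ferric chloride/clioquinol mix. Compounds were pinned into medium with A-beta-expressing yeast, grown 48 hr at 30 C, then read by absorbance at 600 nm.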
# [11] = qHTS for Activators of Parkin Expression: LOPAC Validation Assay (NLuc Reporter) (AID 720572)
# Summary of the method: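 Cells harboring the Parkin-promoter coincidence reporter were treated for 24 h at seven concentrations. NLuc output was measured sequentially after the FLuc channel and scaled between DMSO and positive control values.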
# [12] = qHTS for Activators of Parkin Expression: LOPAC Validation Assay (FLuc Reporter) (AID 720573)
# Summary of the method: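 A neuronal cell line harbouring FLuc and NLuc reporters behind the Parkin promoter was exposed to compounds for 24 h. Firefly luciferase signal, measured after 10 min with detection reagent, was scaled to DMSO and positive-control wells.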
# [13] = qHTS assay for small molecule agonists of the antioxidant response element (ARE) signaling pathway measured by Nrf2-dependant transcriptional activity - cell viability counter screen (AID 720653; active = well fitted curve in the direction sought with a large enough effect in the repeat runs; an effect the other way counts as inactive or inconclusive; note: potency is the fitted concentration of half-maximal effect); settings: ARE-bla HepG2 viability, CellTiter-Glo ATP luminescence, 16 h; max response: stronger effect = lower value
# Summary of the method: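 ARE-bla HepG2 cells (2,000/well) rested 5 hrs at 37C/5% CO2, then exposed to compounds in DMSO for 16 hrs. Viability was read in the same wells as intracellular ATP by luminescence, 30 min at room temperature after reagent addition.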
# [14] = target: T1, Hexokinase-4 (Homo sapiens) + Glucokinase regulatory protein (Homo sapiens) (UniProt P35557+Q14397); experiment: qHTS assay for inhibitors of recombinant human GCK-GKRP interaction: Diaphorase-coupled assay (AID 743205)
# T1 sequence (P35557 whole entry, looked up): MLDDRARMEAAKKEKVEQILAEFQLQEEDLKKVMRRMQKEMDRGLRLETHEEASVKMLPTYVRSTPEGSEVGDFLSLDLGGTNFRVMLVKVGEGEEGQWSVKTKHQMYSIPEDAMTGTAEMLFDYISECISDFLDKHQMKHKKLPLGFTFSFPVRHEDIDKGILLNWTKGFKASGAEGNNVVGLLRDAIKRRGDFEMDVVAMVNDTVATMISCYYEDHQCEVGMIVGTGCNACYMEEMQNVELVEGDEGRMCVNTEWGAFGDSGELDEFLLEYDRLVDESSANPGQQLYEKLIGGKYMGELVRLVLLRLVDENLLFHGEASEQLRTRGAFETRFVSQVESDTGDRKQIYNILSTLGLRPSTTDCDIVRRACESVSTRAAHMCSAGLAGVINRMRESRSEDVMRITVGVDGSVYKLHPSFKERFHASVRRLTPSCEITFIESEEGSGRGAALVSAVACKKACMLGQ
# T1 sequence (Q14397 whole entry, looked up): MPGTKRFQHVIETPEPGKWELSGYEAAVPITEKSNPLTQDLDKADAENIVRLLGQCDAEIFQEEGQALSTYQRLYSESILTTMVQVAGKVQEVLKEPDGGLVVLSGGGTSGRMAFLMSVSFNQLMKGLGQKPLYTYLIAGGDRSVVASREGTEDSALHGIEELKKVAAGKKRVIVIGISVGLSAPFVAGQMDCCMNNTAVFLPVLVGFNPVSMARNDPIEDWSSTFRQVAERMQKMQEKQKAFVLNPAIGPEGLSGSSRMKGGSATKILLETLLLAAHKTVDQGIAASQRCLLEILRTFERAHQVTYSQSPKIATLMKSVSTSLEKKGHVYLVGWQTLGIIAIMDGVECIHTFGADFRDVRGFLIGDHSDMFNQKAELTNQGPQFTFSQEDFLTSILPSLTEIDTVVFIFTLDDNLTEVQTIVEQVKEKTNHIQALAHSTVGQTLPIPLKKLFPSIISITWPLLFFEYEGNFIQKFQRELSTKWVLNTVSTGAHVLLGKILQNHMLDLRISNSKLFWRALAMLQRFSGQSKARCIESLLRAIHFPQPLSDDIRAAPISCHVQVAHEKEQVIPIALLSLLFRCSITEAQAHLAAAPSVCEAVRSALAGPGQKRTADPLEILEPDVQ
# Summary of the method: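 Inhibitors of the GCK–GKRP complex relieve GKRP suppression of GCK, detected through a G6PDH–diaphorase cascade reducing resazurin. Human GST-GCK and FLAG-GKRP are used at 10 nM with 5 mM glucose and 0.4 mM ATP.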
# [15] = target: T1, Hexokinase-4 (Homo sapiens) + Glucokinase regulatory protein (Homo sapiens); experiment: qHTS assay for inhibitors of recombinant human GCK-GKRP interaction: ADP-Glo assay (AID 743206)
# Summary of the method: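 Pin-transferred compounds meet a 15 nM GST-GCK/15 nM FLAG-GKRP/2 uM S6P mix (dispense concentrations). ATP is then added to 0.4 mM final with 5 mM glucose, and the reaction runs 60 min at room temperature. ADP is quantified luminescently.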
# [16] = target: T1, Hexokinase-4 (Homo sapiens) + Glucokinase regulatory protein (Homo sapiens); experiment: qHTS assay for inhibitors of recombinant human GCK-GKRP interaction: HTRF assay (AID 743207)
# Summary of the method: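 Steps: dispense GCK–GKRP complex (5 nM each, GST- and FLAG-tagged) with 2 uM S6P; pin in compounds; add XL665/Eu-cryptate-labelled antibodies; incubate 60 min at room temperature; read time-resolved FRET at 665 and 615 nm.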
# [17] = qHTS Assay for Identifying Gametocytocidal Compounds (AID 743244); note: potency is the fitted concentration of half-maximal effect;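 for max response: actives lower the fluorescent signal which means gametocytes are killed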; settings: P. falciparum 3D7 stage III-V gametocytes, alamarBlue, 72 h; max response: stronger effect = lower value
# Summary of the method: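 Stage III–V gametocytes of P. falciparum 3D7 were seeded at 20,000 cells/well onto pre-dispensed compounds. After 72 h, 37 °C, 5% CO2, alamarBlue was added for another 24 h.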
# [18] = target: Tumor necrosis factor (Homo sapiens) (UniProt P01375); experiment: qHTS assay to identify small molecules that stimulate Tumor Necrosis Factor-alpha (TNF-alpha) secretion (AID 651757; active = well fitted curve in the direction sought with a large enough effect in the signal ratio; the % refers to the signal ratio)
# Sequence of Tumor necrosis factor (Homo sapiens) (P01375 whole entry, looked up): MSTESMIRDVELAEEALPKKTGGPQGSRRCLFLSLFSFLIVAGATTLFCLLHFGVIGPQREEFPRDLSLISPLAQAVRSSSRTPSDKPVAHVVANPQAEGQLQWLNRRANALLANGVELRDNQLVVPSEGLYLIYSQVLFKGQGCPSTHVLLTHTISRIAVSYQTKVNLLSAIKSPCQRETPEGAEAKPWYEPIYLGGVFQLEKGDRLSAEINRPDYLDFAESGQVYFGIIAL
# Summary of the method: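 Secreted TNF-alpha quantified by TR-FRET sandwich of two labeled anti-TNF-alpha antibodies, incubated 3 hr at room temperature. Preceded by 17 hr, 37 C compound treatment of THP-1 cells at 3000 cells/well.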
# [19] = qHTS assay to identify small molecules that stimulate interleukin-8 (IL-8) secretion (AID 651758; active = well fitted activation curve with a large enough effect in the signal ratio; the % refers to the signal ratio)
# Summary of the method: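 Quantitative HTS in THP-1 monocytic cells at 2000 cells per well, with 16 hrs compound incubation at 37 C. IL-8 in the medium was then quantified by HTRF immunoassay, read after 1-3 hrs at room temperature.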
# [20] = qHTS assay for small molecule antagonists of the retinoid-related orphan receptor gamma (ROR-gamma) signaling pathway - cell viability counter screen (AID 720652; active = well fitted curve in the direction sought with a large enough effect in the repeat runs; an effect the other way counts as inactive or inconclusive;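 note: CHO reporter cells with doxycycline-induced ROR-gamma expression; series mostly up to about 92 µM; compound exposure lasted 16 hr before ATP read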)
# Summary of the method: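 Cytotoxicity counter screen: intracellular ATP (CellTiter-Glo luminescence) measured in the doxycycline-induced CHO RORE-luciferase reporter line after 16 hr compound exposure at 37 C, 5% CO2.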
smiles,measurement,setting,value
CC(C)C(=O)Nc1ccc([N+](=O)[O-])c(C(F)(F)F)c1,Potency,[1],42.2 µM (active)
same,Potency,[2],42.2 µM (active)
same,Potency,[3],23.7 µM (active)
C[C@]12CCC(=O)C(O)=C1CC[C@@H]1[C@@H]2CC[C@]2(C)C(=O)CC[C@@H]12,activation,[4],2.01% (inactive)
same,activation,[5],0.0711% (inactive)
same,max response,[6],-1.14% (inactive)
same,Potency,[7],inactive
same,outcome,[8],inactive
same,Potency,[9],inactive
same,outcome,[10],inactive
same,outcome,[11],inactive
same,outcome,[12],inactive
same,max response,[13],-0.568% (inactive)
same,outcome,[14],inactive
same,outcome,[15],inactive
same,outcome,[16],inactive
same,max response,[17],8.31% (inactive) and 12.3% (inactive)
NCC(O)c1ccc(O)cc1 (configuration not stated),activation,[4],-2.66% (inactive)
same,outcome,[18],inactive
same,Potency,[19],inactive
same,activation,[5],-0.493% (inactive)
same,max response,[6],-2.88% (inactive)
same,Potency,[3],inactive
same,Potency,[9],inactive
same,outcome,[10],inactive
same,outcome,[11],inactive
same,outcome,[12],inactive
same,Potency,[20],inactive
same,max response,[13],-9.13% (inactive)
same,outcome,[14],inactive
same,outcome,[15],inactive
same,outcome,[16],inactive
same,max response,[17],3.16% (inactive) and 11.7% (inactive)
Oc1cccc2cccnc12,outcome,[18],inactive
same,Potency,[19],inactive
same,activation,[5],0.681% (inactive) and 3.98% (inactive)
same,max response,[6],-5% (inactive) and -2.57% (inactive)
same,Potency,[3],inactive and 3.35 µM (active)
same,Potency,[20],inactive
same,max response,[13],-16.3% (inactive)
same,Potency,[17],11.2 µM (active) and 25.1 µM (active)
CCOP(=S)(OCC)Oc1cc(C)nc(C(C)C)n1,activation,[4],-0.534% (inactive) and -0.189% (inactive)
same,Potency,[1],inactive
same,Potency,[2],inactive
same,outcome,[18],inactive
same,activation,[5],1.79% (inactive) and 0.131% (inactive)
same,max response,[6],-5.15% (inactive) and -1.07% (inactive)
same,Potency,[3],inactive
same,Potency,[20],inactive
same,max response,[13],0.528% (inactive) and 11.7% (inactive)
same,max response,[17],18.9% (inactive)
Nc1ccncc1,activation,[4],-0.507% (inactive)
same,activation,[5],-2.98% (inactive)
same,max response,[6],0.27% (inactive)
same,Potency,[9],inactive
same,outcome,[10],inactive
same,outcome,[11],inactive
same,outcome,[12],inactive
same,outcome,[14],inactive
same,outcome,[15],inactive
same,outcome,[16],inactive
same,max response,[17],0.934% (inactive) and 25.7% (inactive)
Oc1ccccc1-c1ccccc1,outcome,[18],inactive
same,Potency,[19],inactive
same,activation,[5],0.277% (inactive) [middle of 4 runs]
same,max response,[6],-2.25% (inactive) and -0.4% (inactive) and 12.1% (inactive)
same,Potency,[3],inactive
same,Potency,[20],inactive
same,Potency,[13],251 µM (active)
same,max response,[13],-12.4% (inactive) and -2.58% (inactive) and -3.94% (inactive)
c1ccc2c(c1)Nc1ccccc1S2,Potency,[1],42.2 µM (active)
same,Potency,[2],66.8 µM (active)
same,max response,[6],-1.15% (inactive) and -1.18% (inactive)
same,Potency,[3],inactive
same,Potency,[20],inactive
same,max response,[13],-25.7% (inactive) and -9.49% (inactive)
same,Potency,[17],22.4 µM (active) and 28.2 µM (active)
COC1(CS(=O)c2ccccc2)CCN(CCc2c[nH]c3ccc(F)cc23)CC1 (configuration not stated),Potency,[7],inactive
same,outcome,[8],inactive
Oc1cc(Cl)ccc1Oc1ccc(Cl)cc1Cl,activation,[4],2.77% (inactive)
same,max response,[6],13.1% (inactive)
same,max response,[13],-9.95% (inactive)
Oc1ccc(Cl)cc1Cc1ccccc1,activation,[4],-0.62% (inactive) and 0.873% (inactive)
same,Potency,[1],18.8 µM (active)
same,Potency,[2],21.1 µM (active)
same,outcome,[18],inactive
same,activation,[5],0.74% (inactive) and 2.47% (inactive)
same,max response,[6],14% (inactive) and 4.54% (inactive)
same,Potency,[20],inactive
same,max response,[13],1.75% (inactive) and 7.8% (inactive)
same,max response,[17],-3.88% (inactive) and -14.6% (inactive)
C=C(C)[C@H]1Cc2c(ccc3c2O[C@@H]2COc4cc(OC)c(OC)cc4[C@@H]2C3=O)O1,activation,[4],7.78% (inactive)
same,activation,[5],3.42% (inactive)
same,max response,[6],7.18% (inactive)
same,Potency,[9],inactive
same,outcome,[10],inactive
same,outcome,[11],inactive
same,outcome,[12],inactive
same,outcome,[14],inactive
same,outcome,[15],inactive
same,outcome,[16],inactive
same,max response,[17],2.33% (inactive) and 3.94% (inactive)
C[C@@H]1[C@@H](CC(C[C@H]2O[C@@H]3O[C@]4(C)CC[C@@H]5[C@H](C)CC[C@@H]([C@H]2C)[C@@]35OO4)C[S+](=O)([O-])c2ccc(COC(=O)N(C)C)cc2)O[C@@H]2O[C@]3(C)CC[C@H]4[C@H](C)CC[C@@H]1[C@@]24OO3 (some centres not stated),Potency,[7],inactive
same,outcome,[8],inactive
same,Potency,[17],2.3 nM (active)
NN=C(N)N,Potency,[9],inactive
same,outcome,[10],inactive
same,outcome,[11],inactive
same,outcome,[12],inactive
same,outcome,[14],inactive
same,outcome,[15],inactive
same,outcome,[16],inactive
same,max response,[17],9.75% (inactive) and 23.5% (inactive)
O=NN(CCCl)C(=O)NCCCl,Potency,[9],inactive
COc1ccccc1N1CCNCC1,Potency,[9],inactive
same,outcome,[10],inactive
same,outcome,[11],inactive
same,outcome,[12],inactive
same,outcome,[14],inactive
same,outcome,[15],inactive
same,outcome,[16],inactive
same,max response,[17],13.1% (inactive) and 8.67% (inactive)
